Results filed as inconclusive are left out. Active and inactive are the calls of the source. Calls follow the shape of the dose curve; as a rule, active = well fitted curve in the direction sought with a large enough effect; inconclusive = small, poorly fitted or top-dose-only effect, or another doubt; inactive = no such curve, though single readings can be large; an effect the other way counts as inactive or inconclusive.
Columns and labels:
NIH3T3 [1] = assay: Cytotoxic Profiling of Annotated Libraries Using Quantitative High-Throughput Screening (AID 1296008); conditions: Five cell lines viability, CellTiter-Glo ATP luminescence, 48-72 h; max response: hits give low values; also: nearly all actives have a fitted effect of over 60% in size
How it was run: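 Cells exposed to compounds for 48 or 72 hr at 37 degrees Celsius. Viability read as ATP-coupled luminescence with CellTiter-Glo after 10 min at room temperature.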

HEK293T [2] = assay: qHTS assay to identify novel small-molecules to repurpose for Merkel cell carcinoma treatment (AID 1296009); conditions: MCC and control cell lines, CellTiter-Glo viability, 72 h; at 44.8 µM (top of the series) unless noted; also: nearly all actives have a fitted effect of over 60% in size
How it was run: (§1)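 CellTiter-Glo luminescence after 72 hr compound exposure at 37 degree celsius gave cell viability. Libraries NPC and MIPE were run as 8- and 11-point dose responses; RLUs normalized to DMSO (negative) and no-cell (cytotoxicity) controls.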

MCC-13 = assay: as above; conditions: MCC and control cell lines, CellTiter-Glo viability, 72 h; series mostly up to 46 µM
How it was run: as §1

MCC-26 = assay: as above; conditions: MCC and control cell lines, CellTiter-Glo viability, 72 h; series mostly up to 46 µM
How it was run: as §1

MKL-1 = assay: as above; conditions: MCC and control cell lines, CellTiter-Glo viability, 72 h; series mostly up to 46 µM
How it was run: as §1

MKL-2 = assay: as above; conditions: MCC and control cell lines, CellTiter-Glo viability, 72 h; series mostly up to 46 µM
How it was run: as §1

NIH3T3 [3] = assay: as above; conditions: MCC and control cell lines, CellTiter-Glo viability, 72 h; at 44.8 µM (top of the series) unless noted
How it was run: as §1

UISO = assay: as above; conditions: MCC and control cell lines, CellTiter-Glo viability, 72 h; series mostly up to 46 µM
How it was run: as §1

WaGa = assay: as above; conditions: MCC and control cell lines, CellTiter-Glo viability, 72 h; series mostly up to 46 µM
How it was run: as §1

C33A = assay: Primary qHTS to identify gynecologic anti-cancer compounds using libraries of approved drugs and bioactive compounds (AID 1345084); conditions: Gynecologic cancer cell panel viability, ATPlite luminescence, 48 h; series mostly up to 57.5 µM; also: nearly all actives have a fitted effect of over 55% in size
How it was run: (§2)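 48 h compound exposure at 37 C, 5% CO2; five-point qHTS. ATPlite luminescence readout of cell ATP.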

CASKI = assay: as above; conditions: Gynecologic cancer cell panel viability, ATPlite luminescence, 48 h; series mostly up to 57.5 µM
How it was run: as §2

Es-2 = assay: as above; conditions: Gynecologic cancer cell panel viability, ATPlite luminescence, 48 h; series mostly up to 57.5 µM
How it was run: as §2

HeLa = assay: as above; conditions: Gynecologic cancer cell panel viability, ATPlite luminescence, 48 h; series mostly up to 57.5 µM
How it was run: as §2

Hek293T [4] = assay: as above; conditions: Gynecologic cancer cell panel viability, ATPlite luminescence, 48 h, control line for the selectivity index; series mostly up to 57.5 µM
How it was run: as §2

JEG-3 = assay: as above; conditions: Gynecologic cancer cell panel viability, ATPlite luminescence, 48 h; series mostly up to 57.5 µM
How it was run: as §2

OV90 = assay: as above; conditions: Gynecologic cancer cell panel viability, ATPlite luminescence, 48 h; series mostly up to 57.5 µM
How it was run: as §2

PA-1 = assay: as above; conditions: Gynecologic cancer cell panel viability, ATPlite luminescence, 48 h; series mostly up to 57.5 µM
How it was run: as §2

SKOV3 = assay: as above; conditions: Gynecologic cancer cell panel viability, ATPlite luminescence, 48 h; series mostly up to 57.5 µM
How it was run: as §2

CAOV3 = assay: as above; conditions: Gynecologic cancer cell panel viability, ATPlite luminescence, 48 h; series mostly up to 57.5 µM
How it was run: as §2
% is scaled to controls: 0 for no effect and ±100 for the full control effect.

Nc1ncnc2c1ncn2Cc1c(F)cccc1Cl
inactive: outcome (NIH3T3 [1]) | outcome (HEK293T [2]) | Potency (MCC-13) | Potency (MCC-26) | Potency (MKL-1) | Potency (MKL-2) | outcome (NIH3T3 [3]) | Potency (UISO) | Potency (WaGa) | Potency (C33A) | Potency (CASKI) | Potency (Es-2) | Potency (HeLa) | Potency (Hek293T [4]) | Potency (JEG-3) | Potency (OV90) | Potency (PA-1) | Potency (SKOV3)

CN1CCN(N)CC1
inactive: outcome (NIH3T3 [1]) | outcome (HEK293T [2]) | Potency (MCC-13) | Potency (MCC-26) | Potency (MKL-1) | Potency (MKL-2) | outcome (NIH3T3 [3]) | Potency (UISO) | Potency (WaGa) | Potency (C33A) | Potency (CAOV3) | Potency (CASKI) | Potency (Es-2) | Potency (HeLa) | Potency (Hek293T [4]) | Potency (JEG-3) | Potency (OV90) | Potency (PA-1) | Potency (SKOV3)

Nc1c[n+](N2CCOCC2)no1
inactive: outcome (NIH3T3 [1]) | outcome (HEK293T [2]) | Potency (MCC-13) | Potency (MCC-26) | Potency (MKL-1) | Potency (MKL-2) | outcome (NIH3T3 [3]) | Potency (UISO) | Potency (WaGa) | Potency (C33A) | Potency (CAOV3) | Potency (CASKI) | Potency (Es-2) | Potency (HeLa) | Potency (Hek293T [4]) | Potency (JEG-3) | Potency (OV90) | Potency (PA-1) | Potency (SKOV3)

C1=CC2C3C=CC(C3)C2C1 (stereo not drawn)
inactive: max response (NIH3T3 [1]) 0.366% | outcome (HEK293T [2]) inactive [at 92 µM] | Potency (MCC-13) | Potency (MCC-26) | Potency (MKL-1) | Potency (MKL-2) | Potency (UISO) | Potency (WaGa) | Potency (C33A) | Potency (CAOV3) | Potency (CASKI) | Potency (Es-2) | Potency (HeLa) | Potency (Hek293T [4]) | Potency (JEG-3) | Potency (OV90) | Potency (PA-1)

Cc1c(F)cc2c(=O)c(C(=O)O)cn3c2c1CCC3C (stereo not drawn)
inactive: max response (NIH3T3 [1]) -8.9% | outcome (HEK293T [2]) | Potency (MCC-13) | Potency (MCC-26) | Potency (MKL-1) | Potency (MKL-2) | Potency (UISO) | Potency (WaGa) | Potency (C33A) | Potency (CAOV3) | Potency (CASKI) | Potency (Es-2) | Potency (HeLa) | Potency (Hek293T [4]) | Potency (JEG-3) | Potency (OV90) | Potency (PA-1) | Potency (SKOV3)

OC[C@]1(O)OC[C@@H](O)[C@H](O)[C@@H]1O
inactive: outcome (NIH3T3 [1]) | outcome (HEK293T [2]) | Potency (MCC-13) | Potency (MCC-26) | Potency (MKL-1) | Potency (MKL-2) | outcome (NIH3T3 [3]) | Potency (UISO) | Potency (WaGa) | Potency (C33A) | Potency (CAOV3) | Potency (CASKI) | Potency (Es-2) | Potency (HeLa) | Potency (Hek293T [4]) | Potency (JEG-3) | Potency (OV90) | Potency (PA-1) | Potency (SKOV3)

CCS(=O)(=O)c1ccc(OC)c(C(=O)OC)c1
inactive: outcome (NIH3T3 [1]) | outcome (HEK293T [2]) | Potency (MCC-13) | Potency (MCC-26) | Potency (MKL-1) | Potency (MKL-2) | outcome (NIH3T3 [3]) | Potency (UISO) | Potency (WaGa) | Potency (C33A) | Potency (CAOV3) | Potency (CASKI) | Potency (Es-2) | Potency (HeLa) | Potency (Hek293T [4]) | Potency (JEG-3) | Potency (OV90) | Potency (PA-1) | Potency (SKOV3)

CCOc1c(N2CCOCC2)cnn(C)c1=O
inactive: max response (NIH3T3 [1]) -0.145% | outcome (HEK293T [2]) | Potency (MCC-13) | Potency (MCC-26) | Potency (MKL-1) | Potency (MKL-2) | Potency (UISO) | Potency (WaGa) | Potency (C33A) | Potency (CAOV3) | Potency (CASKI) | Potency (Es-2) | Potency (HeLa) | Potency (Hek293T [4]) | Potency (JEG-3) | Potency (OV90) | Potency (PA-1) | Potency (SKOV3)

CCOc1ccc(NS(=O)(=O)c2ccc(N)cc2)nn1
inactive: max response (NIH3T3 [1]) 3.16% | outcome (HEK293T [2]) | Potency (MCC-13) | Potency (MCC-26) | Potency (MKL-1) | Potency (MKL-2) | Potency (UISO) | Potency (WaGa) | Potency (C33A) | Potency (CAOV3) | Potency (CASKI) | Potency (Es-2) | Potency (HeLa) | Potency (Hek293T [4]) | Potency (JEG-3) | Potency (OV90) | Potency (PA-1) | Potency (SKOV3)

CCOC(=O)CN1CCCC1=O
inactive: outcome (NIH3T3 [1]) | Potency (MCC-13) | Potency (MCC-26) | Potency (MKL-1) | Potency (MKL-2) | outcome (NIH3T3 [3]) | Potency (UISO) | Potency (WaGa) | Potency (C33A) | Potency (CAOV3) | Potency (CASKI) | Potency (Es-2) | Potency (HeLa) | Potency (Hek293T [4]) | Potency (JEG-3) | Potency (OV90) | Potency (PA-1) | Potency (SKOV3)

Cn1cc(S(C)=O)c(=O)c2ccc(F)cc21 (stereo not drawn)
inactive: outcome (NIH3T3 [1]) | Potency (MCC-13) | Potency (MCC-26) | Potency (MKL-1) | Potency (MKL-2) | outcome (NIH3T3 [3]) | Potency (UISO) | Potency (WaGa) | Potency (C33A) | Potency (CAOV3) | Potency (CASKI) | Potency (Es-2) | Potency (HeLa) | Potency (Hek293T [4]) | Potency (JEG-3) | Potency (PA-1) | Potency (SKOV3)

C#Cc1ccc(-c2ccccc2F)cc1
inactive: outcome (NIH3T3 [1]) | Potency (MCC-13) | Potency (MCC-26) | Potency (MKL-1) | Potency (MKL-2) | outcome (NIH3T3 [3]) | Potency (UISO) | Potency (WaGa) | Potency (C33A) | Potency (CAOV3) | Potency (CASKI) | Potency (Es-2) | Potency (HeLa) | Potency (Hek293T [4]) | Potency (JEG-3) | Potency (OV90) | Potency (PA-1) | Potency (SKOV3)

CCNC(=O)NCCCOc1cccc(CN2CCCCC2)c1
inactive: outcome (NIH3T3 [1]) | Potency (MCC-13) | Potency (MCC-26) | Potency (MKL-1) | Potency (MKL-2) | outcome (NIH3T3 [3]) | Potency (UISO) | Potency (WaGa) | Potency (C33A) | Potency (CAOV3) | Potency (CASKI) | Potency (Es-2) | Potency (HeLa) | Potency (Hek293T [4]) | Potency (JEG-3) | Potency (PA-1) | Potency (SKOV3)

Cc1ccc(C(=O)C(=O)O)cc1C
inactive: max response (NIH3T3 [1]) 2.73% | outcome (HEK293T [2]) | Potency (MCC-13) | Potency (MCC-26) | Potency (MKL-1) | Potency (MKL-2) | Potency (UISO) | Potency (WaGa) | Potency (C33A) | Potency (CAOV3) | Potency (CASKI) | Potency (Es-2) | Potency (HeLa) | Potency (Hek293T [4]) | Potency (JEG-3) | Potency (OV90) | Potency (PA-1) | Potency (SKOV3)

Reference: PubChem BioAssay (NCATS)
